Assay outcomes from PubChem.
Only some compounds are listed: those with a hit (about 2.3% of all), similar ones and a draw of the others.
CHO-K1 Ca ag = counter-screen for M1 agonists: effect in parental CHO-K1 cells. activation, % at 3 µM. actives 0.48% (n = 360,000). Fluo-8 calcium fluorescence; scaled to maximal ATP response, vehicle zero. AID 602248, 2012; in the data active means activation above about 15%;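 further: untransfected CHO-K1 host cells lacking M1 receptor as counterscreen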
M1 ag = human M1 muscarinic receptor agonists, primary screen, Fluo-8 calcium fluorescence, CHO-K1 cells, HTS. Muscarinic acetylcholine receptor M1 (Homo sapiens), P11229. CHO-K1 hM1, agonist mode; 0% DMSO, 100% acetylcholine EC100. activation, % at 3 µM. actives 0.33% (n = 360,000);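 active means activation above the run's mean compound activation plus 3 SD, cut at about 16% in these data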;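 further: peak over basal fluorescence ratio within a 140 s kinetic read after compound addition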
Target sequence (P11229 whole entry, looked up): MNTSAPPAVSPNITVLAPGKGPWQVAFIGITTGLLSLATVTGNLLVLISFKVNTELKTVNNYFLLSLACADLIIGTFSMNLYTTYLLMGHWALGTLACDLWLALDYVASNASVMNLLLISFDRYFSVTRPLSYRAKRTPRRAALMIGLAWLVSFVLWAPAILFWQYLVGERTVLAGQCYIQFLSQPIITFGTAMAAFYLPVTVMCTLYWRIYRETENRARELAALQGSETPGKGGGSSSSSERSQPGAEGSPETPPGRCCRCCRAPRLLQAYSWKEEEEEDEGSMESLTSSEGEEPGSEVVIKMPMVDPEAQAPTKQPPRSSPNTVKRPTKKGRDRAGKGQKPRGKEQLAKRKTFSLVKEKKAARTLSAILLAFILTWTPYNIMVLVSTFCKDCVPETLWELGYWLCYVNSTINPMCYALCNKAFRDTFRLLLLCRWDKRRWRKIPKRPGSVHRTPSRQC
CHO-K1 Ca PAM = nonselective calcium activators in parental CHO-K1 cells, primary screen, counter-screen for M1 PAM project, cell-based, Fluo-8 calcium fluorescence, full deck, 1536-well; activation, % at 3 µM; ATP EC20; 0% at ATP EC20, 100% at ATP max; actives 0.02% (n = 360,000);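 active means activation above the run cutoff, the mean activation of all test compounds plus 3 SD, cut at about 40% in these data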;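 further: peak over basal fluorescence ratio in a 140 s read after ATP addition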
CHO-K1 Ca antag = M1 antagonist counterscreen hit in parental CHO-K1 cells; inhibition, % at 3 µM; actives 0.6% (n = 360,000); ATP-induced calcium, Fluo-8 fluorescence;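 active means inhibition above a per-plate cutoff, the plate's mean sample inhibition plus 3 SD, cut at about 24% in these data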;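 further: 0% = DMSO plus EC80 ATP and 100% = DMSO alone without ATP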
M1 PAM = human M1 muscarinic receptor positive allosteric modulators, primary screen, CHO-K1 cells, Fluo-8 calcium fluorescence, 1536-well | Muscarinic acetylcholine receptor M1 (Homo sapiens), P11229 | CHO-K1 hM1, ACh EC20; 0% = ACh EC20, 100% = maximal ACh | activation, % at 3 µM | actives 0.088% (n = 360,000); in the data active means activation above about 19%, passing the limit was not always enough
M1 antag = human M1 muscarinic receptor antagonists, primary screen, CHO-K1 cells, Fluo-8 calcium fluorescence, 1536-well. Muscarinic acetylcholine receptor M1 (Homo sapiens), P11229. CHO-K1 hM1, ACh EC80 antagonist. inhibition, % at 3 µM. actives 1.3% (n = 360,000). AID 588852, 2011;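 active means percent inhibition above its own plate's cutoff, namely the mean of that plate's compound wells plus 3 SD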;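 further: peak over basal fluorescence ratio during 140 s after agonist addition; 0% = ACh EC80 plus DMSO and 100% = DMSO alone without agonist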
* = called active by the depositor.

SMILES	CHO-K1 Ca ag	M1 ag	CHO-K1 Ca PAM	CHO-K1 Ca antag	M1 PAM	M1 antag
C#Cc1ccc([C@@H]2C=C(C(=O)OCC=C)O[C@H](OCc3ccc(CO)cc3)C2)cc1	-1	-6	-1	1	3	-8
O=C1NC(=S)NC1=Cc1ccccc1O	17*	19*	-17	23	-8	5
CC(C)CC(C(=O)Oc1ccc2c3c(c(=O)oc2c1)CCC3)N1C(=O)c2ccccc2C1=O (configuration not stated)	0	-1	12	-7	5	-12
CC(C)C(c1nnnn1C(C)(C)C)N1CCN(c2cccc(Cl)c2)CC1 (configuration not stated)	0	-2	1	3	-10	-12
O=C1[C@H]2[C@@H](c3ccc(Cl)cc3)N3C(=O)N(c4cccc(Br)c4)C(=O)[C@@]3(Cc3ccc(Cl)cc3)[C@H]2C(=O)N1C1CCCCC1	1	-7	14	-19	0	-1
CCN1CCN(Cc2nc3cc(NC(=O)COc4ccc([N+](=O)[O-])cc4)ccc3n2C)CC1	0	-6	3	-20	-16	61*
O=C(CN1C(=O)CSc2ncccc21)Nc1ccccc1F	2	-1	-2	-3	9	-11
O=C1CSC2(C(=O)N3CCCc4cccc2c43)N1c1cccc(C(F)(F)F)c1 (configuration not stated)	0	-8	12	-8	-22	89*
CCN1CCN(Cc2cccc(Oc3ccc(Cl)cc3)c2)CC1	3	-8	19	-9	-21	54*
CCOC(=O)C(NCCOC)(NC(C)=O)C(F)(F)F (configuration not stated)	0	-3	18	-9	6	-6
COc1ccc(-n2nc([N+](=O)[O-])c(=NC3CCN(Cc4ccccc4)CC3)n2O)cc1	1	-10	20	-12	-23	25*
Cn1nccc1C(=O)N1CCOCC1	0	-3	14	-5	9	-9
Cc1ccc(S(=O)(=O)N2C[C@H]3C(=O)C[C@@H](c4ccccc4F)N(S(=O)(=O)c4ccc(C)cc4)[C@H]3C[C@H]2c2ccccc2F)cc1	0	11	-5	29*	18	-15
COc1ccc(OC)c(NC(=O)CSc2ncnc3c2cnn3-c2ccccc2Cl)c1	7	1	-14	11	-5	22
CCOC(=O)C1CCCN(C(=O)c2cc(COc3ccc(C)nc3)on2)C1 (configuration not stated)	6	27*	13	-7	-4	4
CCCCN(C=O)c1c(CC)nc2c(OCc3ccc(C(F)(F)F)cc3)cccn12	2	-8	9	-8	-14	5
Cc1cc(/C=N/NC(N)=S)c(C)n1-c1ccc(Cl)cc1	18*	-6	5	4	-6	3
CCOCCCn1cc(C(=O)c2cc(Br)ccc2O)cc(C#N)c1=O	3	-4	11	-5	12	-4
CC1CCCN(CC(=O)Nc2cc(S(=O)(=O)N3CCOCC3)ccc2N2CCCC2)C1 (configuration not stated)	0	-8	-2	-7	-21	38*
CCc1ccc(CCC(=O)Nc2sc3c(c2C#N)CCCC3)o1	0	-6	15	-6	-3	1
O=C(COc1cccnc1[N+](=O)[O-])Nc1cccc(S(=O)(=O)N2CCCCC2)c1	2	-8	17	-10	5	-5
COc1ccc(C(=O)C2CCCN(Cc3nc4ccccc4nc3C)C2)cc1OC (configuration not stated)	0	-7	0	-11	0	2
CCCCn1c(N)c(N(CCOC)C(=O)c2cc(C)oc2C)c(=O)[nH]c1=O	4	-3	-20	24*	5	-5
O=S(=O)(c1ccc(N2CCCC2)cc1)C(F)(F)F	10	-3	-13	27*	-14	25
O=C(NCc1ccc2c(c1)OCO2)c1ccc2c(c1)N(Cc1c(F)cccc1Cl)C(=O)CS2	0	-12	4	4	-26	40*
Cc1ccc(NNC(=O)C(O)(c2cccc(C(F)(F)F)c2)c2cccc(C(F)(F)F)c2)cc1	0	-6	-3	2	-8	6
